From article PMC5700166

Legend:
Experiment in all cases: protein-binding microarray (PBM); PBM: ~300 nM protein, 6 mM HEPES pH 7.8, 80 mM KCl, 0.5 mM EDTA, 0.5 mM EGTA, 6% glycerol, 35 ng/ul poly-dIdC, 1% milk, 1 h, room temperature; Ap Aiptasia and Nv Nematostella (sea anemones) / Co Capsaspora / Aq Amphimedon (sponge) / Dm Drosophila / Hu human; RHD is the Rel homology domain; high values mean tight binding
Details in all cases: dsDNA, one strand shown
GST-Ap-NF-kB RHD = target: T1, GST-Ap-NF-kB RHD (Exaiptasia pallida (Aiptasia), UniProt A0A913YAJ5 2-422)
T1 sequence: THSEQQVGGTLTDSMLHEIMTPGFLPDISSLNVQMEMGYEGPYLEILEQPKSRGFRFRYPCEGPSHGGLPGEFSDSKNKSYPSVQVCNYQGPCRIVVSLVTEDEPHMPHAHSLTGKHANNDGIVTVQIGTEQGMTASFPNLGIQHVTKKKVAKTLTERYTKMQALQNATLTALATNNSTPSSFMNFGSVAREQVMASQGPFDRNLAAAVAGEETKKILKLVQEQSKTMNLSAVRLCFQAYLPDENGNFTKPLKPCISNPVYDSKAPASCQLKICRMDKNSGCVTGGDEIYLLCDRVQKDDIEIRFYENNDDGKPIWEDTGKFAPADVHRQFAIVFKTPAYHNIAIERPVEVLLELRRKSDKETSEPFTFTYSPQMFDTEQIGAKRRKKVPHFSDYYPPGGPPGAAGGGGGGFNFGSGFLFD

[1] = target: T2, GST-Nv-NF-kB (Cys allele) (Nematostella vectensis, UniProt E5G601 2-411)
T2 sequence: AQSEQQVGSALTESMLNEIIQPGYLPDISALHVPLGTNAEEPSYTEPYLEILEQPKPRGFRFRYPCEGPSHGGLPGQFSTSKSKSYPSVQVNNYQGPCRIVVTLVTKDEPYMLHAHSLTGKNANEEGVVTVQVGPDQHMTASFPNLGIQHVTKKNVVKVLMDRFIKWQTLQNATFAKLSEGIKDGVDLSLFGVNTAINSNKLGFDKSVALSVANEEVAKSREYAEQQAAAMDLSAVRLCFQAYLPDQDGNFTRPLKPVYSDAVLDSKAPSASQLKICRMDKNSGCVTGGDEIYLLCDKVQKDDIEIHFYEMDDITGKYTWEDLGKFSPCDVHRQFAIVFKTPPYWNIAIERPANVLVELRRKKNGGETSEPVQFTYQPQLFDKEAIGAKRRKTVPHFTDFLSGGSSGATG

GST-Co-NF-kB = target: T3, GST-Co-NF-kB (Capsaspora owczarzaki, UniProt F1ARL5 200-546)
T3 sequence: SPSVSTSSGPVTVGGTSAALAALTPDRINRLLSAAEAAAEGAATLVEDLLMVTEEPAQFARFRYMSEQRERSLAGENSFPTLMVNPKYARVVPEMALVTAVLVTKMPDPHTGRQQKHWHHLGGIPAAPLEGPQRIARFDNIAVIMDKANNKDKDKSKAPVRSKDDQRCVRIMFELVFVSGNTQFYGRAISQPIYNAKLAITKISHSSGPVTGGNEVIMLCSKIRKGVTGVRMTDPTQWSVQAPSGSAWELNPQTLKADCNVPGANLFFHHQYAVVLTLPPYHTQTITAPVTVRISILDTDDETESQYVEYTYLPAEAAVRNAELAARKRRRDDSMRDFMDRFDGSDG

GST-Dm-Relish = target: T4, GST-Dm-Relish (Drosophila melanogaster, UniProt Q94527 99-473)
T4 sequence: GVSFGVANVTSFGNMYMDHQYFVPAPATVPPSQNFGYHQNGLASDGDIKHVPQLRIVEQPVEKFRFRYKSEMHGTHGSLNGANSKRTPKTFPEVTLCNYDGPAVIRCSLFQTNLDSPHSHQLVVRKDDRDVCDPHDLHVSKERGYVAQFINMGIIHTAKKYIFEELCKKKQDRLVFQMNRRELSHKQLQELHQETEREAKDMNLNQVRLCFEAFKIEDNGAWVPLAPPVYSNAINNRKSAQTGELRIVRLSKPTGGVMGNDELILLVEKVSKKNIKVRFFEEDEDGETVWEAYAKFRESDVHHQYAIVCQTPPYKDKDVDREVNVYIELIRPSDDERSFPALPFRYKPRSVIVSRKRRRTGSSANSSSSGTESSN

GST-Aq-NF-kB = target: T5, GST-Aq-NF-kB (Amphimedon queenslandica, UniProt A9Y5G7 2-389)
T5 sequence: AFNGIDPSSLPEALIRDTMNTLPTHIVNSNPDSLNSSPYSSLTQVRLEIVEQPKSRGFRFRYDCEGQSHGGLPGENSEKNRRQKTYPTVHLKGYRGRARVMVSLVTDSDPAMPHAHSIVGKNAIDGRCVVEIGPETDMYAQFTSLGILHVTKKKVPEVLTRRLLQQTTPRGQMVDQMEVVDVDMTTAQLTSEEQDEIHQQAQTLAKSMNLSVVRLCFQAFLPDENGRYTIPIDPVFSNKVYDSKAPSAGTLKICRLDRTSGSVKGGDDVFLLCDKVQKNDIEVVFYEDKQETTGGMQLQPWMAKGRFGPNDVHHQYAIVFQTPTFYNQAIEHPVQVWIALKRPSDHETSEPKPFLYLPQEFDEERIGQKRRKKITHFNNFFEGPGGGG

GST-Hu-p50 = GST-Hu-p50 (Homo sapiens, UniProt P19838 7-356)
GST-Hu-p50, sequence (P19838 7-356): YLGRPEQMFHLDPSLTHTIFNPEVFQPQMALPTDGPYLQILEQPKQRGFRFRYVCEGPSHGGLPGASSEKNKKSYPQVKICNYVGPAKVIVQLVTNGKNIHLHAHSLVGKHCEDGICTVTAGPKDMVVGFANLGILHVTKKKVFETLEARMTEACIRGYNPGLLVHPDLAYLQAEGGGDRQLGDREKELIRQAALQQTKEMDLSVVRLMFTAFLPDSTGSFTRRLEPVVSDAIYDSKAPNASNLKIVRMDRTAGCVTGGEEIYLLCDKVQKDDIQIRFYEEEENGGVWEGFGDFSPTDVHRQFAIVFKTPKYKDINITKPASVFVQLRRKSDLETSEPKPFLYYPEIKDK

| Sequence | binding signal (GST-Ap-NF-kB RHD) [z-score] | binding signal [1] [z-score] | binding signal (GST-Co-NF-kB) [z-score] | binding signal (GST-Dm-Relish) [z-score] | binding signal (GST-Aq-NF-kB) [z-score] | binding signal (GST-Hu-p50) [z-score] |
| --- | --- | --- | --- | --- | --- | --- |
| CCGATTAACATCAATATCCCCCCTGATGTTAATCGGGTCTTGATTCGCTTGACGCTGCTG | 7.34 | 5.13 | 8.06 | 5.53 | 5.74 | 5.69 |
| CCGATTAACATCAGGATGTCCCCTGATGTTAATCGGGTCTTGATTCGCTTGACGCTGCTG | 6.09 | 4.93 | 2.61 | 5.89 | 5.87 | 4.51 |
| CCGATTAACATCAGGCGTTCCCCTGATGTTAATCGGGTCTTGATTCGCTTGACGCTGCTG | 5.26 | 6.01 | 3.98 | 6.34 | 5.53 | 4.27 |
| CCGATTAACATCAAATTCCCTTATGATGTTAATCGGGTCTTGATTCGCTTGACGCTGCTG | 3.4 | 5.97 | 2.16 | 3.37 | 5.01 | 4.42 |
| CCGATTAACATCAGAAATGCCCCTGATGTTAATCGGGTCTTGATTCGCTTGACGCTGCTG | 4.03 | 5.61 | 1.98 | 4.09 | 5.32 | 5.55 |
| CCGATTAACATCAGGAAATACCCTGATGTTAATCGGGTCTTGATTCGCTTGACGCTGCTG | 6.05 | 8.7 | 1.14 | 7.3 | 9.37 | 6.12 |
| CCGATTAACATCAGGGGGGAACATGATGTTAATCGGGTCTTGATTCGCTTGACGCTGCTG | 6.4 | 4.35 | 9.73 | 4.25 | 5.22 | 5.4 |
| CCGATTAACATCAGGGGGAGGGATGATGTTAATCGGGTCTTGATTCGCTTGACGCTGCTG | 4.44 | 4.45 | 5.87 | 3.28 | 4.21 | 4.01 |
| CCGATTAACATCAGAGATCCCCCTGATGTTAATCGGGTCTTGATTCGCTTGACGCTGCTG | 7.26 | 6.17 | 4.52 | 6.84 | 5.8 | 6.13 |
| CCGATTAACATCAAAATTCCCTGTGATGTTAATCGGGTCTTGATTCGCTTGACGCTGCTG | 4.81 | 6.86 | 4.2 | 5.96 | 6.37 | 5.07 |
| CCGATTAACATCAGGGCTCCCCATGATGTTAATCGGGTCTTGATTCGCTTGACGCTGCTG | 2.59 | 1.32 | 2.03 | 3.88 | 2.46 | 1.51 |
| CCGATTAACATCAGGGGGTTATATGATGTTAATCGGGTCTTGATTCGCTTGACGCTGCTG | 6.77 | 5.64 | 3.18 | 6.58 | 6.3 | 5.59 |
| CCGATTAACATCAAGGGAATTCCTGATGTTAATCGGGTCTTGATTCGCTTGACGCTGCTG | 7.9 | 8.71 | 3.76 | 7.95 | 8.11 | 5.3 |
| CCGATTAACATCAGGAGTTCCCATGATGTTAATCGGGTCTTGATTCGCTTGACGCTGCTG | 2.2 | 2.14 | 1.68 | 6.1 | 3.51 | 1.53 |
| CCGATTAACATCAGACAACCCCCTGATGTTAATCGGGTCTTGATTCGCTTGACGCTGCTG | 5.23 | 4.47 | 1.95 | 5.15 | 4.98 | 5.28 |
| CCGATTAACATCAGGGGGTTAAATGATGTTAATCGGGTCTTGATTCGCTTGACGCTGCTG | 4.33 | 4.07 | 3.62 | 5.86 | 4.49 | 4.29 |
| CCGATTAACATCAGGCCTTCCCCTGATGTTAATCGGGTCTTGATTCGCTTGACGCTGCTG | 6.39 | 6.79 | 2.84 | 9.6 | 7.14 | 4.63 |
| CCGATTAACATCACCGAACCCCCTGATGTTAATCGGGTCTTGATTCGCTTGACGCTGCTG | 5.86 | 3.55 | 2.04 | 4.86 | 3.82 | 5.57 |
| CCGATTAACATCAAGGGGGATACTGATGTTAATCGGGTCTTGATTCGCTTGACGCTGCTG | 6.74 | 4.59 | 4.72 | 3.41 | 4.99 | 5.48 |
| CCGATTAACATCAGGGACTTTAATGATGTTAATCGGGTCTTGATTCGCTTGACGCTGCTG | 4.47 | 5.92 | 1.03 | 5.04 | 5.12 | 5.02 |
| CCGATTAACATCAAAAAACCCCATGATGTTAATCGGGTCTTGATTCGCTTGACGCTGCTG | 6.53 | 7.08 | 2.59 | 9.52 | 6.77 | 6.62 |
| CCGATTAACATCAAACATCCCCCTGATGTTAATCGGGTCTTGATTCGCTTGACGCTGCTG | 6.59 | 6.38 | 5.97 | 6.53 | 6.6 | 5.44 |
| CCGATTAACATCAGGGATGCCCCTGATGTTAATCGGGTCTTGATTCGCTTGACGCTGCTG | 6.96 | 8.09 | 1.84 | 9.08 | 8.39 | 5.89 |
| CCGATTAACATCACGGGAAGTACTGATGTTAATCGGGTCTTGATTCGCTTGACGCTGCTG | 1.21 | 1.43 | 1.57 | 8.29 | 3.28 | 1.09 |
| CCGATTAACATCAGAATACCCCCTGATGTTAATCGGGTCTTGATTCGCTTGACGCTGCTG | 7.89 | 5.69 | 4.84 | 5.26 | 5.57 | 5.27 |
